This passage reports outcome and AC50 results from PubChem BioAssay (EPA / NIEHS).

The source made the active and inactive calls. How the source made its calls: active means hit-call score of the fitted dose curve at least 0.9, where 1 is the maximum; inactive means score below 0.9.

Assay [1] can be described thus: ATG_PBREM_CIS: Attagene CIS-FACTORIAL HepG2 Assay for human Phenobarbital-responsive Enhancer Module (PBREM) (AID 2282955). The conditions noted are these: HepG2 PBREM cis-reporter, Attagene multiplexed transcription; actives raise or lower the signal. A digest of the protocol: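 HepG2 cells transiently transfected with multiple cis-regulated reporter units measure endogenous transcription factor activity; 24 h compound exposure. Reporter mRNA quantified by RT-PCR, fluorescent labelling, HpaI digestion and capillary electrophoresis; bidirectional fit versus DMSO.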

Assay [2] has as its target Paired box protein Pax-6 (Homo sapiens) (UniProt P26367). Put plainly: ATG_Pax6_CIS: Attagene CIS-FACTORIAL HepG2 Assay for human Paired Box 6 (PAX6) (AID 2282956). Conditions: HepG2 CIS-FACTORIAL PAX6 reporter transcription, RNA readout; actives raise or lower the signal. A digest of the protocol:
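Readout: reporter transcript fluorescence after RT-PCR and capillary electrophoresis. Cells: HepG2, transiently transfected with cis-regulated MRTUs. Exposure 24 h. Gain or loss of signal fitted bidirectionally relative to DMSO.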

A short description of assay [3]: ATG_PXRE_CIS: Attagene CIS-FACTORIAL HepG2 Assay for human Pregnane X Receptor Element (PXRE) (AID 2282957). The conditions noted are these: HepG2 Attagene CIS-FACTORIAL PXRE reporter, mRNA; actives raise or lower the signal. The method, boiled down: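 Using HepG2 transfected with multiple reporter transcription units, endogenous factor-driven transcription was scored as reporter mRNA after 24 h exposure.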

Assay [4] can be described thus: ATG_RORE_CIS: Attagene CIS-FACTORIAL HepG2 Assay for human RAR-related Orphan Receptor Element (RORE) (AID 2282959). Conditions: HepG2 Attagene cis-factorial RORE reporter, mRNA; actives raise or lower the signal. The method, boiled down: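 HepG2 cells carrying transiently transfected cis-regulated reporter units; RORE-driven reporter mRNA quantified 24 h post-dosing by RT-PCR, 6-FAM primer extension, HpaI digestion and capillary electrophoresis. Bidirectional fit versus DMSO.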

Assay [5] in a line: ATG_Sox_CIS: Attagene CIS-FACTORIAL HepG2 Assay for human SRY-box transcription factor (SOX) (AID 2282960). Conditions: HepG2 Attagene cis-factorial SOX reporter, mRNA; actives raise or lower the signal. A digest of the protocol: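 HepG2 cells transiently transfected with multiple cis-regulated reporter units, then dosed for 24 h. Reporter mRNA quantified by RT-PCR, fluorescent labelling, HpaI digestion and capillary electrophoresis; bidirectional fit versus DMSO.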

In assay [6] the target is Transcription factor Sp1 (Homo sapiens) (UniProt P08047). Put plainly: ATG_Sp1_CIS: Attagene CIS-FACTORIAL HepG2 Assay for human Specificity Protein 1 (Sp1) (AID 2282961). The conditions noted are these: HepG2 Sp1 cis-reporter transcription, actives raise or lower the signal. The method, boiled down:
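HepG2 cells transiently transfected with multiplexed cis-regulated reporter constructs, chemical exposure 24 h. Reporter mRNA quantified by RT-PCR with capillary electrophoresis; bidirectional fit relative to DMSO.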

Assay [7] in a line: ATG_SREBP_CIS: Attagene CIS-FACTORIAL HepG2 Assay for human Sterol Regulatory Element Binding (SREBP) (AID 2282962). The conditions noted are these: HepG2 Attagene cis-factorial SREBP reporter, mRNA; actives raise or lower the signal. A digest of the protocol: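 Readout: fluorescent reporter-transcript peaks resolved by capillary electrophoresis after RT-PCR. Cells were human HepG2 carrying transfected cis-promoter reporter constructs, dosed for 24 h. Gain or loss of signal was fitted against DMSO controls.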

Assay [8] addresses Signal transducer and activator of transcription 3 (Homo sapiens) (UniProt P40763). Put plainly: ATG_STAT3_CIS: Attagene CIS-FACTORIAL HepG2 Assay for human Signal Transducer and Activator of Transcription 3 (STAT3) (AID 2282963). The conditions noted are these: HepG2, Attagene cis-factorial STAT3 reporter transcription; actives raise or lower the signal. The method, boiled down:
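HepG2, MRTU-transfected, 24 h dosing. RNA → RT → PCR → FAM label → HpaI → CE. Bidirectional fit vs DMSO.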

The nature of assay [9]: ATG_TA_CIS: Attagene CIS-FACTORIAL HepG2 Assay for human TA Basal Promoter (AID 2282964). Conditions: HepG2 Attagene CIS-factorial TA basal promoter reporter; actives raise or lower the signal. The method, boiled down:
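Background internal-marker endpoint from a 52-component HepG2 cis-reporter panel. Cells treated 24 h; reporter transcripts quantified via RT-PCR and CE fluorescence against DMSO baseline.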

A short description of assay [10]: ATG_PPRE_CIS: Attagene CIS-FACTORIAL HepG2 Assay for human Peroxisome Proliferator-activated Response Element (PPRE) (AID 2282958). The conditions noted are these: HepG2 PPRE cis-element reporter, Attagene transcription factor profiling; actives raise or lower the signal. A digest of the protocol: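 HepG2 cells are transiently transfected with multiplexed cis-promoter reporter units to report endogenous PPAR activity. After 24 h dosing, reporter mRNA is read by RT-PCR and capillary electrophoresis. Fitting is bidirectional against DMSO.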

Sequence of Paired box protein Pax-6 (Homo sapiens) (P26367 whole entry, looked up): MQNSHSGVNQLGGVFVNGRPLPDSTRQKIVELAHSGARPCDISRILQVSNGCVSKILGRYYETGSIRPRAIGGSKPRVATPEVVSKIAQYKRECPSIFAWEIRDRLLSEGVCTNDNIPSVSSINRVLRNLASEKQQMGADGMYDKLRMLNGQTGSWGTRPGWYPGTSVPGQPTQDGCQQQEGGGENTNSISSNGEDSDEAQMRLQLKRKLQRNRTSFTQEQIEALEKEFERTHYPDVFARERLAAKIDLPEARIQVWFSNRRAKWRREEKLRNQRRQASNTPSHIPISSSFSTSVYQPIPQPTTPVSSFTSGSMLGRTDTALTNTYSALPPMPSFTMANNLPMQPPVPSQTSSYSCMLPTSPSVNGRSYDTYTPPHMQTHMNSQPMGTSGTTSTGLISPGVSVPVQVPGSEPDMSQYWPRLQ
Sequence of Transcription factor Sp1 (Homo sapiens) (P08047 whole entry, looked up): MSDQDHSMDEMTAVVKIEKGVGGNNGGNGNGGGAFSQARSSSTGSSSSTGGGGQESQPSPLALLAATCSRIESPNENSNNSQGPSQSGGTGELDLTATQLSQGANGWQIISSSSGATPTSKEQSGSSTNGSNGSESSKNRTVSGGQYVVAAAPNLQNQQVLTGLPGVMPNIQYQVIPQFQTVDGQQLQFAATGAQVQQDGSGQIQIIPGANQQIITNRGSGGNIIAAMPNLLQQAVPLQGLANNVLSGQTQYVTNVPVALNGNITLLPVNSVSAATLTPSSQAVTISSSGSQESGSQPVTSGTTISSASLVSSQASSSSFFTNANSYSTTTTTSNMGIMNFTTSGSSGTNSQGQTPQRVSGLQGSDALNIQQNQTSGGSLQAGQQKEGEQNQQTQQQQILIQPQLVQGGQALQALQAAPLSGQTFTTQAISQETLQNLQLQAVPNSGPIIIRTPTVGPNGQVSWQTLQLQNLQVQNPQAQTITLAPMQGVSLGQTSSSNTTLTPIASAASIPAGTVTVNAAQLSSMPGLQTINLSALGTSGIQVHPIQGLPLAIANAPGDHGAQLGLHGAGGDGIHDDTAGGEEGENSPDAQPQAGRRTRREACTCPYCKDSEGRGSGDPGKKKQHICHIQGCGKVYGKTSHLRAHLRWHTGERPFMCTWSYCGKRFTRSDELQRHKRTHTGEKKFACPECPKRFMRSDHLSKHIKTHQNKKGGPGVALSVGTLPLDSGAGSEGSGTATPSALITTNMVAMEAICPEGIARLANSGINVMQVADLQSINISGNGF
Sequence of Signal transducer and activator of transcription 3 (Homo sapiens) (P40763 whole entry, looked up): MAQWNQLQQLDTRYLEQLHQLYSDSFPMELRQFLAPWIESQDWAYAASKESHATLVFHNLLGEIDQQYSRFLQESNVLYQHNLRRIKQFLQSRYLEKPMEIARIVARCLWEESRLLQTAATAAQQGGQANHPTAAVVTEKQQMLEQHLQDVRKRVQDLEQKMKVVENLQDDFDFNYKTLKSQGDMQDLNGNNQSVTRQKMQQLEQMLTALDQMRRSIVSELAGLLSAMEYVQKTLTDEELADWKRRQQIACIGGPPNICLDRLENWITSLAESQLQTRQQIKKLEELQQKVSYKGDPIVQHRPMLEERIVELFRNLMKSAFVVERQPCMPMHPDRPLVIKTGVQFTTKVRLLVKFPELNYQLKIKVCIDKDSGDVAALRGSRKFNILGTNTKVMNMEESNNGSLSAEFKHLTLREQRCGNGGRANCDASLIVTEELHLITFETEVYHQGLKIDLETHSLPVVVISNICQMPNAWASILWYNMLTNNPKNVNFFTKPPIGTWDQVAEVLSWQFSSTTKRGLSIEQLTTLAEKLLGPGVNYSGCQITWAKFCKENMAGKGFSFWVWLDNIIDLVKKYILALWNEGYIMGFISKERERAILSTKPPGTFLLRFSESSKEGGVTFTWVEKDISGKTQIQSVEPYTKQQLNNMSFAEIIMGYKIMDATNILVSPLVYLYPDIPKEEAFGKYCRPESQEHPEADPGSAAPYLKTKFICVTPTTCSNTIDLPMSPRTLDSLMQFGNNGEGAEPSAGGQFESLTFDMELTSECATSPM

Regarding `C=CCOCC(O)CO` (stereo not drawn), the outcome in assay [1], in assay [2], in [3], in assay [4], in [5] and in [6] was inactive. Moreover, the call in assay [7], in assay [8] and in assay [9] was inactive.

What is called AC50 is the midpoint of the concentration-response curve, whichever way the signal moves. As to `C=CC(C)(CCC=C(C)C)OC(=O)CC` (stereo not drawn), the outcome in assay [1], in assay [2], in [4], in assay [5], in [6] and in assay [7] was inactive. In addition, the compound was called inactive in assay [8] and in assay [9]. Also, the AC50 in assay [3] is 31 µM (active).

As for `NC(N)=S`, the result in [1], in assay [2], in [3], in [4], in assay [5] and in assay [6] was inactive. Besides, the call in assay [7], in assay [8] and in [9] was inactive.

Turning to `Nc1ccc(O)c(N)c1`, the result in assay [1], in assay [2], in [3], in [4], in assay [5] and in assay [6] was inactive. Also, the call in [7], in assay [8] and in assay [9] was inactive.

For the compound `COc1ccc(C(C)=O)cc1`, the result in [1], in assay [2], in [3], in assay [4], in assay [5] and in assay [6] was inactive. For the same compound, the compound was classed as inactive in [7], in [8] and in assay [9].

In the case of `Cc1ccccc1S`, the result in assay [1], in assay [4], in assay [8] and in assay [9] was inactive. The AC50 in assay [2] is 60.4 µM (active); in assay [3], 19.7 µM (active); in assay [5], 103 µM (active); in [6], 80.3 µM (active); in [7], 41.7 µM (active).

As for `CC(C)(C)C1CCC(O)CC1` (stereo not drawn), the outcome in [1], in assay [2], in assay [3], in [4], in assay [5] and in [6] was inactive. Also, the outcome in assay [7], in assay [8] and in [9] was inactive.

`COc1ccc2[nH]cc(CCNC(C)=O)c2c1`: the result in assay [1], in assay [2], in assay [3], in assay [4], in [5] and in [6] was inactive. Also, the call in [7], in assay [8] and in [9] was inactive.

Regarding `CCCCCCCCCOS(=O)(=O)O`, the result in assay [1], in assay [2], in assay [3], in assay [5], in assay [6] and in [7] was inactive. In addition, the outcome in assay [8] and in assay [9] was inactive. In assay [10], the AC50 was 24 µM (active).

In the case of `OCCN1CCOCC1`, the outcome in assay [1], in assay [2], in [3], in assay [4], in [5] and in assay [6] was inactive. The compound was classed as inactive in assay [7], in assay [8] and in [9].

In the case of `CC(C)OB(OC(C)C)OC(C)C`, the outcome in assay [1], in [2], in assay [3], in assay [4], in assay [5] and in assay [6] was inactive. Further, the compound was classed as inactive in assay [7], in [8] and in assay [9].

Take `O=C1CCCCCCCCCCCC(=O)OCCO1`: the result in assay [1], in [2], in [3], in assay [4], in [5] and in assay [6] was inactive. Moreover, the compound was classed as inactive in assay [7], in assay [8] and in assay [9].

As for `O=C(C=Cc1ccccc1)OCCCc1ccccc1`, the result in assay [1], in assay [2], in [4], in assay [5], in assay [6] and in assay [7] was inactive. Further, the call in assay [8] and in assay [9] was inactive. In addition, the AC50 in assay [3] was 19.9 µM (active).

With `C=C(C)C(N)=O`, the result in assay [1], in assay [2], in [3], in assay [4], in [5] and in assay [6] was inactive. Besides, the outcome in assay [7], in [8] and in assay [9] was inactive.

Take `CCCCCCCCCO`: the result in [1], in assay [2], in assay [3], in [4], in [5] and in assay [6] was inactive. Also, the compound was called inactive in [7], in assay [8] and in [9].

Take `CCOC(=O)CCCCCCCCC(=O)OCC`: the outcome in assay [1], in assay [2], in [3], in [4], in [5] and in assay [6] was inactive. Besides, the call in [7], in [8] and in [9] was inactive.

For the compound `C=C(C)C(=O)OCCN(C)C`, the result in assay [1], in assay [2], in assay [3], in [4], in [5] and in assay [6] was inactive. Further, the compound was classed as inactive in [7], in assay [8] and in [9].

With `C1CCCNCC1`, the outcome in assay [1], in assay [2], in [4], in assay [5], in assay [6] and in assay [7] was inactive. In addition, the call in assay [8] and in assay [9] was inactive. Besides, in assay [3], the AC50 was 27.3 µM (active).

Consider `CC1=CCC(C(C)C)=CC1`, for which the result in assay [1], in assay [2], in assay [3], in assay [5], in [6] and in [7] was inactive. Moreover, the outcome in assay [8] and in assay [9] was inactive.

Consider `CCO[Si](CC)(OCC)OCC`, for which the result in [1], in [2], in [4], in assay [5], in assay [6] and in [7] was inactive. The call in [8] and in [9] was inactive. In addition, the AC50 in assay [3] is 2.33 µM (active).

Consider `COC(=O)c1ccc(C(=O)OC)cc1`, for which the result in assay [1], in [2], in [3], in assay [4], in assay [5] and in assay [6] was inactive. Also, the result in [7], in [8] and in assay [9] was inactive.

In the case of `c1ccc2scnc2c1`, the compound was called inactive in assay [2], in assay [10], in [4], in [5], in assay [6] and in [7]. Besides, the call in [8] and in assay [9] was inactive. Moreover, the concentration at half-maximal activity (AC50) in assay [3] is 55.6 µM (active).

For `CC(O)COCC(C)O` (stereo not drawn), the compound was called inactive in assay [2], in [3], in assay [10], in assay [4], in assay [5] and in [6]. Also, the outcome in [7], in assay [8] and in assay [9] was inactive.

For the compound `CC(C)=CC(=O)O`, the result in [1], in assay [2], in [4], in assay [5], in [6] and in assay [7] was inactive. Also, the compound was classed as inactive in assay [8] and in assay [9]. Besides, in [3], the AC50 was 99.5 µM (active).

`C=C1CC/C=C(\C)CC[C@@H]2[C@@H]1CC2(C)C`: the outcome in assay [1], in assay [2], in assay [4], in assay [5], in [6] and in [7] was inactive. Moreover, the outcome in [9] was inactive. Also, in [3], the AC50 was 26.6 µM (active).

Turning to `CC(C)CCCC(C)(C)O`, the result in [1], in [2], in [3], in assay [4], in assay [5] and in [6] was inactive. Further, the outcome in [7], in [8] and in [9] was inactive.

Regarding `C=C(C)C(=O)OCCOCCOC(=O)C(=C)C`, the outcome in assay [1], in assay [2], in [3], in [5], in [6] and in [7] was inactive. In addition, the outcome in assay [8] and in assay [9] was inactive.

As for `[Na+]`, the outcome in [1], in assay [2], in assay [3], in assay [5], in [6] and in assay [7] was inactive. In addition, the call in [8] and in assay [9] was inactive.
